{"source": "paper PMC12136788", "binders": {"B1": {"name": "chr2:112659350:112659462:+|CDS|ENSG00000144136|unk|FALSE|unique (ssRNA)", "RNA": "GGGAGUUCUACAGUCCGACGAUCCUUGCCAAGGUGGGAGAUUGCAUGGGAGACUCCGGUGACAAACCCUUAAGGCGCAAUAAUAGCUAUACUUCCUAUACCAUGGCAAUAUGUGGCAUGCCUCUGGAUUCAUUCCGUGCCAAACAACAGAGGAUUGAGCAUCA"}, "B2": {"name": "chr12:49763637:49763739:+|3pUTR|ENSG00000139644|msi1_unk|total|mutant (ssRNA)", "RNA": "GGGAGUUCUACAGUCCGACGAUCAUGUGUAUCAAGGUACAGCAUCGCCGGGUUCCCCUAAACUUGCCCUGUUUUUGUUUUUUCCGUUUGUUAUCCCCUUACUGAGCGGCCUCUACCCGGUGGCUGUGAUUAAAUGUCCCAAGCCAACAGAGGAUUGAGCAUCA"}, "B3": {"name": "chr20:17613772:17613873:-|3pUTR|ENSG00000125844|unk|total|mutant (ssRNA)", "RNA": "GGGAGUUCUACAGUCCGACGAUCAGCCCCGUGGGUGUGUGGGAGGCCGGGCGCUCUGGGGUCUGUCUGUCAGUGCAAUCGUUCCGUGUUUUUUCAGUGGGGCGGGGCGGGAAGCGGGUGGGACCGGGCAGCCAGUUCUCAAAGCAACAGAGGAUUGAGCAUCA"}, "B4": {"name": "chr4:48851844:48851957:+|CDS|ENSG00000109180|unk|FALSE|unique (ssRNA)", "RNA": "GGGAGUUCUACAGUCCGACGAUCAUAUGACUCAAGUGUGAGUGGUCAAUCAUCUUUUGUGACAUCCCCAGCAGCAGACAACAUAGAAAUGCUUCCUCAUUAUGAGCCAAUUCCAUUCAGUUCUUCUAUGAAUGAAUCUGCUCCCAACAGAGGAUUGAGCAUCA"}, "B5": {"name": "ENSG00000107863:be:win_2201|CDS|ENSG00000107863|bound_else_gene|NA|bound_elsewhere_windowed (ssRNA)", "RNA": "GGGAGUUCUACAGUCCGACGAUCCUGUCAUCCUAAGGGAAAAACCUCCAUCUGGACGCCAGACACCGCAGCCUUUAAGGCAUCAGUCUUACAUCUUGGCAGUAAAUGACCAGGAGACCGGGUCAGACACUACCUGCUGGCUGCCAACAGAGGAUUGAGCAUCA"}, "B6": {"name": "chr18:55226207:55226308:-|3pUTR|ENSG00000196628|unk|FALSE|unique (ssRNA)", "RNA": "GGGAGUUCUACAGUCCGACGAUCAUUUUUACAGCCACACAAUUCUUGGCAUGUAUUAAGAAAAAAAAAAAUCCCUGUUCAAGUAGUUUUUCCACCUAUCAGCACUGAGUAAAUGCCAUAAAUCCAUUGAAAUGGUCUAAAUGUCAACAGAGGAUUGAGCAUCA"}, "B7": {"name": "chr16:21655520:21655610:+|3pUTR|ENSG00000197006|msi1_unk|total|mutant (ssRNA)", "RNA": "GGGAGUUCUACAGUCCGACGAUCUCUGUGUUCACAAUUACGUGAAGGGAGGACCCUUGGGGACCGCCAUUCUAAAUAUCAUGCCGGAAUUUAAAAAGCCAAAAUACUAAUUAUUUCUUUGCCGUGUGUAAAGGAAUGUUUUUACAACAGAGGAUUGAGCAUCA"}, "B8": {"name": "ENSG00000151612:stop:overlap|stop_codon|ENSG00000151612|stop_codon|NA|stop_codon (ssRNA)", "RNA": "GGGAGUUCUACAGUCCGACGAUCCAGGCCUGUUGGAGAAGGAAGCCAGCAGUGAGGGGGAUUGCAAAGUAGAGAGAGGUUGGUAGAACUGUGGACUGUGAAGAGAUCGAGAAUAGCACAGUUAACUAGGCAUUUGCCUUCGGCCAACAGAGGAUUGAGCAUCA"}, "B9": {"name": "ENSG00000136451:be:win_551|CDS|ENSG00000136451|bound_else_gene|NA|bound_elsewhere_windowed (ssRNA)", "RNA": "GGGAGUUCUACAGUCCGACGAUCGAGAUGUGUACCAUCUCAAUCGACACAAGCUCUCCCAUUCAGAUGAGAAACCCUUUGAGUGUCCUAUUUGUAAUCAGCGCUUCAAGAGGAAGGACCGGAUGACUUACCAUGUGAGGUCUCCAACAGAGGAUUGAGCAUCA"}, "B10": {"name": "chr6:134965076:134965177:-|3pUTR|ENSG00000112339|unk|total|mutant (ssRNA)", "RNA": "GGGAGUUCUACAGUCCGACGAUCAAAGGAACAAUGUGCAAUUGAUAUGUUUUCCGAUGAGAGAGAAAAAUUAAAGCUAAAAUCCGCUGCAAAGAAGUAUUAAUAAUCACCUCUGCAAAAAUUCUAAGUUGCCAACUGGCAAAGCAACAGAGGAUUGAGCAUCA"}, "B11": {"name": "chr19:811491:811550:+|3pUTR|ENSG00000011304|msi1_unk|FALSE|overlapping (ssRNA)", "RNA": "GGGAGUUCUACAGUCCGACGAUCUAGCAAUAUUUCCAGUUGACCAAAUAUUCUAAUCUUUUUUCAUUUAUAUGCAAAAGAAAUAGUUUUAAGUAACUUUUUAUAGCAAGAUGAUACAAUGGUAUGAGUGUAAUCUAAACUUCCCAACAGAGGAUUGAGCAUCA"}, "B12": {"name": "ENSG00000070961:be:win_4701|3pUTR|ENSG00000070961|bound_else_gene|NA|bound_elsewhere_windowed (ssRNA)", "RNA": "GGGAGUUCUACAGUCCGACGAUCUUUUCUAAUCUUUAGAGACCUUCACACAGCAUGAGGGCUGUUGGCAUUUUGAAAAAGGUUAAUAAGUAGAAGCAUACAUGUUUUCCUUUUGUUUUUGAAACUUGUUUGUAAACAUAAAUACAACAGAGGAUUGAGCAUCA"}, "B13": {"name": "chr7:111727939:111728040:-|3pUTR|ENSG00000128512|unk|FALSE|unique (ssRNA)", "RNA": "GGGAGUUCUACAGUCCGACGAUCAAGUGGUAAAUAGUGAUAAAGACUCCUUUUGUACCUUUUUAUGUUCACUUUUUUUUAUAUAGUUUAAUCUUAAAACCAAUACGAUAUUGUCAAACGAUACAAUGUGUGACAAUGUUGUAUCAACAGAGGAUUGAGCAUCA"}, "B14": {"name": "ENSG00000070961:be:win_4651|3pUTR|ENSG00000070961|bound_else_gene|NA|bound_elsewhere_windowed (ssRNA)", "RNA": "GGGAGUUCUACAGUCCGACGAUCACAUGUUAGUUUAGUGAUGUCUUGGUGAACUGUGAGUGAACUGUAUUGAUUUUUCUAAUCUUUAGAGACCUUCACACAGCAUGAGGGCUGUUGGCAUUUUGAAAAAGGUUAAUAAGUAGACAACAGAGGAUUGAGCAUCA"}, "B15": {"name": "ENSG00000070961:be:win_4601|3pUTR|ENSG00000070961|bound_else_gene|NA|bound_elsewhere_windowed (ssRNA)", "RNA": "GGGAGUUCUACAGUCCGACGAUCUCAGACUAUCAAACUACAAGAGAACCUUAGUCUUUUUUGUUUUUGUCUAAACAUGUUAGUUUAGUGAUGUCUUGGUGAACUGUGAGUGAACUGUAUUGAUUUUUCUAAUCUUUAGAGACCCAACAGAGGAUUGAGCAUCA"}, "B16": {"name": "chr7:111727939:111728040:-|3pUTR|ENSG00000128512|unk|total|mutant (ssRNA)", "RNA": "B13 RNA with U34C, A35C, U83C, A84C"}}, "note": "Substitutions are numbered along the chain they refer to. In all, about 5,800 sequences were measured (“enrichment r”: median about 0.54, highest 2% from about 16 on). Only a selection was taken, and the highest values are over-represented in it overall.", "data": [{"biological_target": "MSI1 full-length (mouse, UniProt Q61474 1-362)", "sequence (Q61474 whole entry)": "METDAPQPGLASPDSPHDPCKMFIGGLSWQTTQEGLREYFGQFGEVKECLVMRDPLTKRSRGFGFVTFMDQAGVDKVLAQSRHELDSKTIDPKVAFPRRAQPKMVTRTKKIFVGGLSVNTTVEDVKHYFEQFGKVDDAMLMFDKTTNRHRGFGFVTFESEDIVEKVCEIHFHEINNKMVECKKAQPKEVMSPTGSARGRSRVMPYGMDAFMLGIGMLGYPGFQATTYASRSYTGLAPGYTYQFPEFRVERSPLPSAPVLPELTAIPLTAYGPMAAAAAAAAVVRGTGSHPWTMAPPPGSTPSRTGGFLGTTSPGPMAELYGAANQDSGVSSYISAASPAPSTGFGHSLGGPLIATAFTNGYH", "assay": "nsRBNS (natural sequence RNA bind-n-seq); RBNS binding buffer (assumed for nsRBNS): 25 mM Tris pH 7.5, 150 mM KCl, 3 mM MgCl2, 0.01% Triton X-100, 500 ug/ml BSA, 20 U/ml SUPERase-In, 4 C; UNK is unkempt and MSI1 is Musashi-1; names of the RNAs are library labels; protein concentration not given here; high values mean tight binding", "units": {"binding signal": "enrichment R"}, "values": [{"binder": "B1", "binding signal": 0.737}, {"binder": "B2", "binding signal": 0.481}, {"binder": "B3", "binding signal": 0.811}, {"binder": "B4", "binding signal": 0.341}, {"binder": "B5", "binding signal": 0.283}, {"binder": "B6", "binding signal": 0.374}, {"binder": "B7", "binding signal": 0.282}, {"binder": "B8", "binding signal": 3.25}, {"binder": "B9", "binding signal": 0.307}, {"binder": "B10", "binding signal": 0.346}, {"binder": "B11", "binding signal": 0.9}, {"binder": "B12", "binding signal": 0.664}, {"binder": "B13", "binding signal": 37.8}, {"binder": "B14", "binding signal": 28.3}, {"binder": "B15", "binding signal": 3.69}, {"binder": "B16", "binding signal": 3.05}]}]}
